The whole screen tested about 5,500 compounds, of which about 2,000 (36%) were called active. About 18% were inconclusive and are not listed. No stated cut-off is given here; in the data, active means normalized growth mostly below about 0.91 (no sharp cut-off); inconclusive means no clear call, values can overlap the other calls; inactive means mostly above about 0.92. The list shows a part of the results.
Test: chemical genetic growth profiling, strain panel (AID 1159580);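 further: tested at 20 µM; growth read once vehicle control cultures reached saturation at 30 °C; 1 = growth at the plate median or of vehicle wells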
Settings: S. cerevisiae deletion strains, growth OD

Measured: normalized growth

O=c1[nH]c2cc(Cl)ccc2c(O)c1-c1ccc(Oc2ccccc2)cc1
inactive: locus YAL040C, strain CLN3, stronger effect = lower value 1 | locus YCL061C, strain MRC1 (second series), stronger effect = lower value 0.993 | locus YDR150W, strain NUM1, stronger effect = lower value 0.992 | locus YDR363W, strain ESC2, stronger effect = lower value 1 | locus YER002W, strain NOP16, stronger effect = lower value 1.01 | locus YGR078C, strain PAC10, stronger effect = lower value 1.01 | locus YJR075W, strain HOC1, stronger effect = lower value 0.987 | locus YMR263W, strain SAP30, stronger effect = lower value 0.999 | locus YMR307W, strain GAS1, stronger effect = lower value 0.983 | locus YNL128W, strain TEP1, stronger effect = lower value 1.02 | locus YNL153C, strain GIM3, stronger effect = lower value 1.03 | locus YNL175C, strain NOP13, stronger effect = lower value 1 | locus YNL197C, strain WHI3, stronger effect = lower value 1.01 | locus YNL224C, strain SQS1, stronger effect = lower value 1 | locus YNL322C, strain KRE1, stronger effect = lower value 0.988 | locus YOR083W, strain WHI5 (second series), stronger effect = lower value 0.99 | locus YPL055C, strain LGE1, stronger effect = lower value 1.01

— PubChem BioAssay AID1159580 (chemical genetic matrix, 2015)
